# Assay results published in ChEMBL document CHEMBL4513141, “CO-ADD screening of NIH (USA) - Clinical Collection” (2021).
# Potency and affinity values are given separately.
# How the values were obtained:
# Staphylococcus aureus = details: Concentration 20 uM; ASSAY_TEST Inhibition of Bacterial Growth; detection method Absorption (OD600); MEDIA CAMHB; plate type 384well; NBS; CORNING #3640; time 18 hr
# Escherichia coli = details: Concentration 20 uM; ASSAY_TEST Inhibition of Bacterial Growth; detection method Absorption (OD600); MEDIA CAMHB; plate type 384well; NBS; CORNING #3640; time 18 hr
Compound,Inhibition (Staphylococcus aureus),Inhibition (Escherichia coli)
CCCN[C@H]1CCc2nc(N)sc2C1 [PRAMIPEXOLE],-18.52%,2.75%
CC(C)NCC(O)COc1ccc(CCOCC2CC2)cc1.Cl (stereo not given) [BETAXOLOL HYDROCHLORIDE],7.41%,0.81%
COc1ccc2c(c1)c(CC(=O)O)c(C)n2C(=O)c1ccc(Cl)cc1.O,8.16%,7.22%
CC(N/C(=N\C#N)Nc1ccncc1)C(C)(C)C.O (stereo not given),-1.94%,-6.33%
CN(C)[C@@H]1C(=O)C(C(=O)NCN2CCCC2)=C(O)[C@@]2(O)C(O)=C3C(=O)c4c(O)cccc4[C@@](C)(O)C3CC12 (stereo not given in full),23.2%,5.47%
